# This is a sample that favours compounds with a hit; in the whole collection about 4.7% have one here.
# D1 PAM: Potentiators of Human D1 Dopamine Receptor: qHTS | AID 504651, 2011 | 360,000 tested, 0.036% active | HEK293 TREx D1 cells, calcium flux, dopamine EC20 potentiation | potentiation, % at 10 µM | D(1A) dopamine receptor (Homo sapiens), P21728; in the data active = potentiation above about 30%
# Target sequence (P21728 whole entry, looked up): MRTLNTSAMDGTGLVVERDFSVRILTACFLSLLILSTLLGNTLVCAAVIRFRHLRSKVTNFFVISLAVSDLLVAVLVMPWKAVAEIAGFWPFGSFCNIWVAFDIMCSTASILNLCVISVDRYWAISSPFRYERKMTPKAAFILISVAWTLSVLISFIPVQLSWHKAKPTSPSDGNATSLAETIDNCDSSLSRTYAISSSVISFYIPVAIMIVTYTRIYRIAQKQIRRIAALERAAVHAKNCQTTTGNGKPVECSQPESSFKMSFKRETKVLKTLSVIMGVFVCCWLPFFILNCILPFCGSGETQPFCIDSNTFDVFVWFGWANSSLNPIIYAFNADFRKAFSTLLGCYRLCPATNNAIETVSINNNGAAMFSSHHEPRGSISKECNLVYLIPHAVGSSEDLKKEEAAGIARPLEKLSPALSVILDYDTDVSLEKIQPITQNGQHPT
# TRHR ag: qHTS for Small Molecule Agonists and Allosteric Enhancers of Human TRH Receptor: Primary Screen for Agonists | activation, % at 2 µM | TRHR cells, calcium flux fluo-8, FDSS agonist mode | 360,000 tested, 0.18% active | AID 493084, 2011
#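 TRHR-expressing cells, plated overnight in medium with 10% serum, were loaded with fluo-8 calcium dye at room temperature. After a 10 s baseline, library compound was pin-added and calcium release was recorded kinetically (ex 480/em 530) as agonist response.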
# D1 antag: Antagonist of Human D 1 Dopamine Receptor: qHTS. D(1A) dopamine receptor (Homo sapiens), P21728. 360,000 tested, 3.2% active. activity change, negative = inhibition, % at 10 µM. HEK293 TREx D1 cells, calcium flux, dopamine EC80; hits give low values. AID 504652, 2011; in the data active = activity change below about -30%
#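 Tetracycline-induced HEK293 T-REx cells with force-coupled D1 receptor were loaded with a no-wash calcium dye. Compound was added after a 10 s baseline and read kinetically for 180 s; EC80 dopamine was then added and calcium flux followed another 180 s.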
# TRHR enhancer: qHTS for Small Molecule Agonists and Allosteric Enhancers of Human TRH Receptor: Primary Screen for Enhancers | 360,000 tested, 0.66% active | Thyrotropin-releasing hormone receptor (Homo sapiens), P34981 | enhancement, % at 2 µM | TRHR cells, fluo-8 calcium fluorescence, EC20 TRH enhancement | AID 493056, 2011; in the data active = enhancement above about 30%
#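 Enhancer read-out: after compound pinning and an initial kinetic agonist-mode read, an EC20 of TRH (10 nM final) was injected and fluo-8 calcium signal (Ex 480/Em 530) followed at 1 s/cycle for 100 cycles in TRHR-expressing cells.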
# D1 agonist: Allosteric Agonists of the Human D1 Dopamine Receptor: qHTS. D(1A) dopamine receptor (Homo sapiens), P21728. AID 504660, 2011. HEK293 T-REx D1 cells, calcium flux, agonist mode. 360,000 tested, 1% active. activation, % at 2 µM
#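 Tetracycline-induced HEK293 TREx D1 cells, force-coupled to calcium signalling, were dye-loaded with a no-wash calcium kit. Compound was pin-added after a 10 s baseline. Fluorescence was read kinetically at 1 cycle/s for 180 s, with calcium rises flagged as agonism.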
# Numbers stand for hits; i = inactive; ! = a repeat was not active. Cut-off read from the data, not from the text of the source, unless noted: active = activation above about 30%; inactive = the rest.
SMILES,D1 PAM,TRHR ag,D1 antag,TRHR enhancer,D1 agonist
N#Cc1ccc(S(=O)(=O)N2CCN(Cc3cccs3)CC2)cc1,i,i,-64,i,i
CNc1snc(C)c1C(=O)OCC(=O)N(C)c1ccccc1,i,i,i,i,i
Cc1ccc(N2CCN(CCc3nc4cc(NC(=O)c5ccco5)ccc4n3C)CC2)cc1,i,i,i,i,i
O=c1c2c3c(sc2nnn1Cc1ccc(Br)cc1)CCCC3,i,i,i,i,i
O=C(Cn1c(=O)n(Cc2ccc(F)cc2)c(=O)c2sc3ccccc3c21)NCc1ccccc1,i,i,i,i,i
Cc1ccc(CSCCNS(=O)(=O)c2ccc(C)cc2)cc1,i,i,-40.1,i,i
COc1ccc(OCCSc2nnc(CCNC(=O)c3ccc(Cl)c(Cl)c3)n2C)cc1,i,i,-36.2,i,i
C=CCOc1cccc(CNCc2ccncc2)c1,i,i,-34.9,i,i
O=C(Nc1ccccc1C(=O)N1CCCC1)c1ccc(Cl)cc1Cl,i,i,i,i,i
COc1ccc(NC(=O)CO/N=C2\CCCc3nonc32)cc1,i,i,i,i,i
CC(/C=N/Nc1nc2ccccc2[nH]1)=C\c1ccccc1,i,i,-41.8,i,i
COc1ccccc1-c1noc(-c2ccc(N3CCN(c4ccccc4)CC3)c([N+](=O)[O-])c2)n1,i,i,i,i,i
Cc1cccc(CCN(CC(=O)NCc2ccc(F)cc2)C(=O)c2csnn2)c1,i,i,i,i,i
Cc1ccc2nc(N(CCCN(C)C)C(=O)c3ccc(S(=O)(=O)N4CCCCCC4)cc3)sc2c1,i,i,i,i,38
Cc1nc(-c2ccc(F)cc2)sc1CCNC(=O)C(=O)Nc1ccc2c(c1)OCCO2,i,i,i,i,i
O=C(CSc1nnc(-c2cccnc2)n1-c1ccccc1)Nc1ccc2c(c1)OCO2,i,i,-60.6,i,i
COc1ccc(N(CC(=O)Nc2ccc(C)c(F)c2)S(=O)(=O)c2c(C)noc2C)cc1,i,i,i,i,i
CCC(=O)NC1(C(F)(F)F)C(=O)Nc2c1c(=O)n(C)c(=O)n2C (configuration not stated),i,i,-60,i,i
O=C(c1cnsn1)N1CCCC(Nc2ccc(F)c(F)c2)C1 (configuration not stated),i,i,-65,i,i
Cc1ccc(Cl)cc1N1CCN(C(=O)c2ccc(NC3=NC4CS(=O)(=O)CC4S3)cc2)CC1 (configuration not stated),i,i,-44,i,i
COc1ccc(-n2c(C)cc(C(=O)Cn3nnc4ccccc4c3=O)c2C)cc1,i,i,i,i,i
N#Cc1nc(Nc2cccc(F)c2)nc(NC2CCCC2)n1,i,i,-34,i,i
N#C/C(=C(/O)c1cccc(F)c1)c1nc2ccccc2s1,i,i,-35.4,i,i
CCOc1ccccc1NC(=O)COn1nnc2ccc(Cl)cc21,i,i,i,i,30
CCOC(=O)c1sc(-c2ccccn2)nc1C,i,i,i,i,i
SMILES,D1 PAM,TRHR ag,D1 antag,TRHR enhancer,D1 agonist
O=C(N/N=C/c1c(O)ccc2ccccc12)c1cccnc1,i,36,i,i,42
CC(=O)N(C1CC(C)C(C#N)(C#N)C1(C#N)C#N)N(C)C (configuration not stated),i,i,i,i,i
Cc1ccc(NC(=O)Cc2ccc([N+](=O)[O-])cc2)c(Br)c1,i,i,-45,i,i
CCOc1ccc(Nc2nc(C)c(NC(=O)c3cccc(F)c3)c(Nc3ccc(OCC)cc3)n2)cc1,i,i,i,i,i
CS(=O)(=O)N1CCc2cc(C(=O)Nc3ccc(S(N)(=O)=O)cc3)ccc21,i,i,i,i,i
CCOC(=O)N/N=C(\c1ccccc1)C(O)c1ccccc1 (configuration not stated),i,i,i,i,i
O=C(COC(=O)CNC(=O)c1ccc(Br)cc1)Nc1nnc(-c2ccccc2)o1,i,i,-37.8,i,i
Cc1ccc(C(=O)OCC(=O)Nc2ccc3c(c2)OCO3)cc1S(=O)(=O)N1CCOCC1,i,i,-76.8,i,i
Cc1sc2ncnc(N3CCC(C(=O)Nc4nnc(SCc5ccccc5F)s4)CC3)c2c1C,i,i,i,i,i
Cc1ccc(CNC(=O)CCSCc2cnn(-c3ccccc3)c2-n2cccc2)cc1,i,i,-34,i,i
COc1ccc(Nc2sc(C(=O)c3ccccc3)c(N)c2C(=O)Nc2cc(C)ccc2C)c(OC)c1,i,i,i,i,47.1
Cc1nc2ccc(NC(=O)c3ccc(Br)o3)cc2s1,i,i,-31,i,i
CN(c1ccccc1)S(=O)(=O)c1ccc(C(=O)Nc2nnc(-c3ccco3)o2)cc1,i,i,-32,i,i
CCCCNC(=S)N1CCN(c2ccc(C(C)=O)cc2)CC1,i,i,i,i,i
O=S(=O)(c1ccc(Cl)cc1)c1nc(-c2cccc(Br)c2)oc1NCc1ccccc1,i,i,i,31,i
CCc1ccc(OCC(=O)N(Cc2ccc(C)o2)C2CCS(=O)(=O)C2)cc1 (configuration not stated),i,i,i,i,i
COc1cccc(OCc2nc3ccccc3n2Cc2ccccc2C)c1,i,i,i,i,39.9
COc1ccc(CN2CCC(C(=O)c3ccc(F)cc3)CC2)cc1,i,i,-45.6,i,i
Clc1ccc(-c2nnc3n2CCCCS3)cc1,i,i,i,i,i
O=C(Nc1cccnc1)c1ccc(Oc2ccccc2)cc1,i,i,i,34.3,i
Nc1cccc2c1C(=O)N(C(=O)/C=C/c1cccc(Br)c1)C2=O,i,i,i,i,i
Cc1ccc(C)c(NC(=O)CSc2nc3ccccc3nc2N2CCOCC2)c1,i,i,-45.6!,i,i
O=C(NCCc1ccccc1)C1CCN(Cc2cc3ccccc3n2Cc2cccc(Cl)c2)CC1,i,i,i,31,i
CCOc1cc(CNC(=O)NC2COc3ccc(OC)cc3C2)cc(OCC)c1OCC (configuration not stated),i,i,i,i,i
CCOC(=O)c1cccc(NS(=O)(=O)c2cc(Br)cc3c2N(C(=O)C2CC2)CC3)c1,i,i,i,i,i
SMILES,D1 PAM,TRHR ag,D1 antag,TRHR enhancer,D1 agonist
Cn1c(C(=O)NCc2cccc(F)c2)cc2cc(S(=O)(=O)N3CCCCC3)ccc21,i,i,-54,i,i
COc1ccc(NS(=O)(=O)c2ccc(OC)c(NC(=O)CCC3CCCCC3)c2)cc1,i,i,-35.5,i,i
CCc1ccc(C2c3c(oc4ccc(F)cc4c3=O)C(=O)N2CCc2ccc(OC)cc2)cc1 (configuration not stated),i,i,i,i,i
Cc1c(-c2ccccc2)nc2c(Cl)cccc2c1C(=O)OCC(=O)c1ccc(F)cc1,i,i,i,i,i
Cc1ccc(S(=O)(=O)N2CCOCC2)cc1NC(=O)COC(=O)CCn1c(C)csc1=O,i,i,i,i,i
Cc1cccc(-c2nnc(SCc3cc(=O)c4cccc(Cl)c4[nH]3)n2C)c1,i,i,i,i,i

# Assay outcomes as filed in PubChem BioAssay.
